Where “and” joins values, the source holds several entries; their conditions need not be identical. Equal values may be shown once. Results filed as inconclusive are left out. Where a call stands in place of a potency, no number is given. A structure can be active in one record and inactive in another. Calls of active or inactive are those of the source. Calls come from the whole dose curve; as a rule, active = well fitted cell-killing curve with a large enough effect in the repeat runs; inconclusive = weak or mixed curves, or effect the other way; inactive = no such curve, though single readings can be large or run the other way.
Potency is the fitted concentration of half-maximal effect.

The nature of this assay: qHTS assay to identify small molecule antagonists of the peroxisome proliferator-activated receptor gamma (PPARg) signaling pathway - cell viability counter screen (AID 743194). Note: nearly all actives have a fitted effect of over 55% in size. The conditions noted are these: PPARg-bla HEK293H viability, CellTiter-Glo luminescence, 17 h; Potency: co-treated with 50 nM rosiglitazone unless noted; series mostly up to 62.6 µM; activity change, negative = cytotoxicity: at the top concentration. From the text: U.S. Tox21 Program National Center for Advancing Translational Sciences [NCATS] NIH Chemical Genomics Center [NCGC] U.S. Environmental Protection Agency [EPA] National Institutes of Environmental Health Sciences [NIEHS] National Toxicology Program [NTP] U.S. Food and Drug Administration [FDA] Tox21 Assay Overview: The peroxisome proliferator-activated receptors (PPARs) are lipid-activated transcription factors of the nuclear receptor superfamily with three distinct subtypes namely PPAR alpha, PPAR delta (also called PPAR beta) and PPAR gamma (PPARg). All these subtypes heterodimerize with Retinoid X receptor (RXR) and these heterodimers regulate transcription of various genes. PPAR-gamma receptor (glitazone receptor) is involved in the regulation of glucose and lipid metabolism. To identify the compounds that activate PPAR-gamma signaling, GeneBLAzer PPAR gamma UAS-bla HEK293H cell line (Invitrogen, Carlsbad, CA, USA) containing a beta-lactamase reporter gene under the control of an Upstream Activator Sequence (UAS) was used to screen the Tox21 compound library. The cytotoxicity of the Tox21 compound library against the PPARg-bla cell line was tested in parallel by measuring the cell viability using CellTiter-Glo assay in the same wells.
Tox21 Assay Protocol Summary: PPARg-bla cells were dispensed at 3000 cells/5uL/well in 1536-well black wall/clear bottom plates using a Multidrop Combi (Thermo Fisher Scientific, Waltham, MA) dispenser. After the assay plates were incubated at 37 C and 5% CO2 for 5 h, 23 nL of compounds dissolved in DMSO, positive controls or DMSO only was transferred to the assay plate by a Pintool station (Kalypsys, San Diego, CA), followed by addition of 1ul Rosiglitazone (50 nM, final concentration in the wells). The assay plates were incubated at 37 C for 17 h, and then 1 uL of LiveBLAzerTM B/G FRET substrate was added using a Bioraptr Flying Reagent Dispenser (FRD) workstation (Beckman Coulter, Indianapolis, IN, USA). The assay plates were incubated at room temperature for 1 h and fluorescence intensity was measured by an Envision plate reader (PerkinElmer, Shelton, CT). For cell viability readout that measures cytotoxicity, 4 ul/well of CellTiter-Glo reagent was added into the assay plates using a Flying Reagent Dispenser. After 30 min incubation at room temperature, the luminescence intensity in the plates was measured using a ViewLux plate reader (PerkinElmer).
In general terms: qHTS replaces the single test concentration by a dilution series.
`O=S(=O)(O)C(F)(F)C(F)(F)C(F)(F)C(F)(F)C(F)(F)C(F)(F)C(F)(F)C(F)(F)F`: the Potency entry was “inactive”.

On to `CNC(=S)S`, for which the “activity change, negative = cytotoxicity” value is 14.2% (inactive).

As for `CCCCC(C#N)(Cn1cncn1)c1ccc(Cl)cc1` (stereo not given), the “activity change, negative = cytotoxicity” value is -16.1% (inactive).

For the compound `CCOP(=S)(OCC)OP(=S)(OCC)OCC`, the “activity change, negative = cytotoxicity” value is -4.86% [at 81.1 µM, co-treated with 50 nM rosiglitazone] (inactive).

Turning to `C[N+](C)(C)CC(=O)O`, the Potency entry is “inactive”.

On to `ClC(Cl)=C(Cl)C(Cl)=C(Cl)Cl`, for which the “activity change, negative = cytotoxicity” value was 0.716% (inactive).

`CC(C)(C#N)N=NC(C)(C)C#N`: the Potency entry was “inactive”.

Take `CCCCOCC1CO1` (stereo not given): the Potency entry is “inactive”.

`COP(=S)(OC)Oc1ccc(S(=O)(=O)N(C)C)cc1`: the Potency entry was “inactive”.

For the compound `N#CC(c1ccccc1)c1ccccc1`, the Potency result was “inactive”.

Turning to `ClC(Cl)(Cl)c1ccccc1`, the Potency result is “inactive”.

With `CCC/C=N/O`, the Potency result is “inactive”.

Consider `N#Cc1c(Cl)c(Cl)c(Cl)c(C#N)c1Cl`, for which the Potency is 2.41 µM (active) and 1.55 µM (active).

As to `N#Cc1nn(-c2c(Cl)cc(C(F)(F)F)cc2Cl)c(N)c1S(=O)C(F)(F)F` (stereo not given), the “activity change, negative = cytotoxicity” value is -19.2% (inactive).

With `c1ccc(C2CO2)cc1` (stereo not given), the Potency result is “inactive”.

For the compound `CCC(=O)Nc1ccc(Cl)c(Cl)c1`, the Potency entry was “inactive”.

Consider `CC(C)(O)C(=O)Nc1ccc([N+](=O)[O-])c(C(F)(F)F)c1`, for which the “activity change, negative = cytotoxicity” value is 0.6% [at 81.1 µM, co-treated with 50 nM rosiglitazone] (inactive).

In the case of `CNC(=O)Oc1cccc2c1OC(C)(C)C2`, the Potency result was “inactive”.

As for `Clc1cccc(Cl)c1`, the Potency result is “inactive”.

On to `CC(C)(c1ccccc1)c1ccc(O)c(C(C)(C)c2ccccc2)c1`, for which the Potency is 15.3 µM (active) and 19.5 µM (active).

With `Cc1ccc([N+](=O)[O-])cc1`, the Potency result was “inactive”.

`Clc1ccc(C(Cl)(Cl)Cl)cc1`: the “activity change, negative = cytotoxicity” value was -10.8% (inactive).

In the case of `O=C(O)c1nn(Cc2ccc(Cl)cc2Cl)c2ccccc12`, the Potency result is “inactive”.

`CCCCCCCCCC(CC)c1ccc(S(=O)(=O)O)cc1` (stereo not given): the Potency entry is “inactive and 15.5 µM [setting not given] (active)”.

As to `CCOC(=O)c1ccccc1N`, the Potency entry is “inactive”.

As to `CCCCOCCOC(C)=O`, the Potency result was “inactive”.

For `CCCCOC(=O)COC(=O)c1ccccc1C(=O)OCCCC`, the “activity change, negative = cytotoxicity” value is 1.62% (inactive).

Regarding `CC(C)(O)C#N`, the Potency result was “inactive”.

Regarding `CCNCC`, the Potency entry was “inactive”.

For `O=C1Nc2ccc(Cl)cc2C(c2ccccc2)=NC1O` (stereo not given), the Potency result is “inactive”.

`COc1ccc(O)c(C(C)(C)C)c1`: the Potency entry was “inactive”.

With `Cc1cc(Cl)ccc1N=CN(C)C`, the Potency entry is “inactive”.

As for `CCOP(=S)(OCC)SCSC(C)(C)C`, the Potency entry is “inactive”.

For the compound `CC(O)CN(CC(C)O)CC(C)O` (stereo not given), the “activity change, negative = cytotoxicity” value was 3.98% (inactive).

Consider `CNC(=O)CSP(=S)(OC)OC`, for which the Potency entry was “inactive”.

As for `C=CC(Cl)CCl` (stereo not given), the Potency entry is “inactive”.

Take `C[C@]12CC[C@H]3[C@@H](CCC4=CC(=O)CC[C@@H]43)[C@@H]1CC[C@@H]2O`: the Potency result is “inactive”.

As to `CCC1(c2ccc(N)cc2)CCC(=O)NC1=O` (stereo not given), the “activity change, negative = cytotoxicity” value was 5.72% [at 62.6 µM] (inactive).

For the compound `Clc1ccccc1-c1nnc(-c2ccccc2Cl)nn1`, the Potency result was “inactive”.

`O=C1C(Cl)=C(Cl)C(=O)c2ccccc21`: the Potency was 39 µM (active) and 11 µM (active).

The record behind these values is PubChem BioAssay (Tox21).
